The whole screen tested about 190,000 compounds, of which about 1,300 (0.68%) were called active. Cut-off read from the data, not from the text of the source: active = inhibition above about 50%; inactive = the rest. The entries come from a sample that favours actives as a whole.

The target of the assay is Mannose-6-phosphate isomerase (Homo sapiens) (UniProt P34949). The assay can be described thus: MPI inhibition at elevated mannose 6-phosphate – biochemical, fluorescence intensity, high mannose 6-phosphate, primary screen (AID 1220). To be noted: recombinant PMI enzyme, coupled fluorescence intensity; at 20 µM; hits give high values.
Sequence of Mannose-6-phosphate isomerase (Homo sapiens) (P34949 whole entry, looked up): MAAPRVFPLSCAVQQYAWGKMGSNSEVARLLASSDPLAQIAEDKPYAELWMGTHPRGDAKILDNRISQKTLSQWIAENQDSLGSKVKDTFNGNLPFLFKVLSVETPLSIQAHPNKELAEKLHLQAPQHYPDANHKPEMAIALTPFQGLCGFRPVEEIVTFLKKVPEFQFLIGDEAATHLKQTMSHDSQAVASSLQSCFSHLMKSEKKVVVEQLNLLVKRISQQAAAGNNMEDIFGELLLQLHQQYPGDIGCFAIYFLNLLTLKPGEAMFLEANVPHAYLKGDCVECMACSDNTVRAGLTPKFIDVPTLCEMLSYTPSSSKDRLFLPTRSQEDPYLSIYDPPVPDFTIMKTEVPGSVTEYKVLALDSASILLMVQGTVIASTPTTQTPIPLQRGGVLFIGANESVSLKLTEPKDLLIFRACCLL
The term inhibition denotes the relative decrease from the control value, in per cent. For the molecule `[O-][n+]1ccc(C2CC2)cc1`, the inhibition was 7.7% (inactive). For the molecule `Cc1[nH][nH]c(=O)c1C(c1c(C)[nH][nH]c1=O)c1cn(Cc2ccc(F)cc2)c2ccccc12`, the inhibition was 57.2% (active).

`O=C(CCC1CCCC1)Nc1nnc(-c2ccc3c(c2)OCO3)s1`: the inhibition is 1.1% (inactive).

With `Cc1cc(C)nc(N/N=C/c2cccc3ccccc23)n1`, the inhibition was -14.6% (inactive). On to `CCC(=O)N(C)/C=C1\Sc2ccccc2C1=O`, for which the inhibition is 5.7% (inactive). Consider `CC(=O)Nc1ccc(C(=O)OCC(=O)Nc2ccccc2Sc2ccccc2)cc1`, for which the inhibition was 2.4% (inactive). For the molecule `Cc1ccc(OCC(=O)c2cc(C)n(Cc3cccs3)c2C)c([N+](=O)[O-])n1`, the inhibition was 26.4% (inactive). The figure for `Cc1c(NC(=O)C2CCCO2)cccc1[N+](=O)[O-]` (configuration not stated) is 0.2% (inactive); for `Cc1cc(Nc2ccc(F)cc2Cl)n2ncnc2n1` it is 16.6% (inactive); for `O=C(C1CCCCN1S(=O)(=O)c1ccccc1)N1CCN(Cc2ccccc2)CC1` (configuration not stated) it is -3.3% (inactive). For `O=C(CCN1CCOCC1)c1ccccc1`, the inhibition was -3.1% (inactive). For `O=C(COc1cccc2cccnc12)NCC(F)(F)F`, the inhibition was 56.1% (active).

Regarding `O=C(CC1(O)C(=O)N(Cc2cccc3ccccc23)c2ccccc21)c1cccnc1` (configuration not stated), the inhibition is 2.3% (inactive). On to `CCNc1nc2[nH]c(=O)c3c(c2s1)OC(N)=C(C#N)C3c1ccc(C)cc1` (configuration not stated), for which the inhibition is 62.6% (active).

`CCOc1ccc(N2CSC3=C(C#N)C(c4ccco4)CC(=O)N3C2)cc1` (configuration not stated): the inhibition is -62.8% (inactive). Take `Cc1ccc(/C(C#N)=C\c2ccc(N3CCOCC3)o2)cc1`: the inhibition was 14.1% (inactive). Take `CC1(C)CC(=O)C2=C(C1)Nc1cc(C(=O)c3ccccc3)ccc1NC2c1ccccn1` (configuration not stated): the inhibition was -4.3% (inactive). For the molecule `COc1cc(/C=N/NC(=O)CC2(C)OCCCO2)ccc1OCc1ccccc1`, the inhibition is 2.4% (inactive). In the case of `Cc1cc(C(=O)N/N=C/c2ccc3c(c2)OCO3)c(C)n1-c1ccc(F)cc1`, the inhibition was -30.4% (inactive).

Take `CCOc1ccc(C(C)NC(=S)NC2CCCCC2)cc1OCC` (configuration not stated): the inhibition was 6% (inactive). `CCN1CCc2c(C#N)c(N3CCOCC3)nc(NCCO)c2C1`: the inhibition is 57.2% (active). The figure for `CCc1nnc(NC(=O)CSc2nnc3c(C)cc4c(C)ccc(C)c4n23)s1` is 2.3% (inactive); for `CSc1ccc(/C=C/c2ccc3cccc(O)c3n2)cc1` it is 17.3% (inactive); for `Cc1ccc(OCC(=O)Nc2nnc(C3CCCO3)s2)c(Br)c1` (configuration not stated) it is 5.8% (inactive).

In the case of `Cc1cc(C)c2c(N)c(C(=O)NNC(=O)c3ccccc3)sc2n1`, the inhibition was 2.3% (inactive). With `Nc1[nH]nc2nc(NCc3ccccc3)c3c(c12)CCN(Cc1ccccc1)C3`, the inhibition is 3.5% (inactive). Turning to `COc1ccc(S(=O)(=O)N2CCOC2CNC(=O)C(=O)NCCc2ccc(OC)c(OC)c2)cc1C` (configuration not stated), the inhibition was 52.2% (active). On to `Cc1ccc(N(C(=O)Cn2nnc(-c3ccccc3)n2)C(C(=O)NC2CCCCC2)c2ccccn2)cc1C` (configuration not stated), for which the inhibition was 6.5% (inactive). For the molecule `Cc1cc(N)c2ccccc2n1`, the inhibition was 5.5% (inactive). Turning to `NCC(O)(c1ccc(Cl)cc1)c1ccc(Cl)cc1`, the inhibition was 10.4% (inactive). With `O=C(OCC(=O)N1CCCCC1)c1ccccc1SCC(=O)N1CCCCC1` the figure was -4% (inactive). As for `CCN(CC)C(=O)C(=O)Nc1ccc(OCc2ccccc2)cc1`, the inhibition is 0.5% (inactive). The figure for `CC1CCN(c2cc(N(C)CCO)c([N+](=O)[O-])c3nonc23)CC1` is 50.7% (active); for `COc1ccc(CN2CCCC(CNC(=O)c3ccc(F)cc3)C2)c(F)c1` (configuration not stated) it is -6% (inactive). The figure for `Cc1ccc2nc(N3CCN(c4ccccc4)CC3)c(C=O)c(=O)n2c1` is 50.4% (active); for `CCCCOC(=O)C1[C@H]2C(=O)N(CCc3ccccc3)C[C@]23C=C[C@H]1O3` (some centres not stated) it is -0.4% (inactive). The figure for `O=C(CCCCCn1c(=S)[nH]c2ccccc2c1=O)NCc1ccc2c(c1)OCO2` is -9.7% (inactive); for `COC(=O)c1c(NC(=O)c2ccco2)sc(C(=O)N(C)C)c1C` it is 1.2% (inactive); for `CCCN1CCN(CCCNC(=S)Nc2ccc(OC)cc2)CC1` it is 6.6% (inactive).

For the molecule `Cc1cccc(N2CCN(S(=O)(=O)c3cccc4nonc34)CC2C)c1` (configuration not stated), the inhibition was 26.5% (inactive). As to `O=C(NCc1ccco1)C(C(=O)c1ccccc1)n1ccccc1=O` (configuration not stated), the inhibition is 1% (inactive). As for `CC1CN(C)C(C)C/C1=N\Oc1ccc([N+](=O)[O-])cc1` (configuration not stated), the inhibition was -6.4% (inactive).

Consider `Cc1cc(N2CCCC2)nc2ccc(NC(=S)NCCCOC(C)C)cc12`, for which the inhibition was -3.8% (inactive).

On to `CCNc1cc(N2CCCC2)ccc1[N+](=O)[O-]`, for which the inhibition is 32.8% (inactive).

In the case of `CCC(C)(C)NC(=O)C(c1ccccn1)N(C(=O)c1csnn1)c1ccc(C)cc1` (configuration not stated), the inhibition was -1.6% (inactive).

As for `Fc1ccc(CNC(=S)Nc2ccc(OC(F)F)cc2)cc1`, the inhibition is 5.2% (inactive). As to `COC(=O)c1oc2ccc(OC)cc2c1N`, the inhibition is -2.9% (inactive). Turning to `Cc1ccc2ncccc2c1N`, the inhibition was 63.7% (active).

For the molecule `COC(=O)C1=C(C)NC2=C(C(=O)CCC2)C1c1cn(Cc2ccc(Br)cc2)nc1-c1ccccc1` (configuration not stated), the inhibition was 13.4% (inactive).

`Cc1cc(C(F)(F)F)nn1C(=O)c1cccnc1Cl`: the inhibition is 6.5% (inactive). For `CC(=O)N=Cc1c(C)c(C#N)c(=O)n(C)c1O`, the inhibition was 53% (active).

Take `Cc1c(NC(=O)CN2CCN(c3ccc(O)cc3)CC2)c(=O)n(-c2ccccc2)n1C`: the inhibition is 53% (active).

Turning to `O=C(Cn1cncn1)NCc1ccc(Cl)cc1`, the inhibition is -13.3% (inactive). For `COc1ccc(S(=O)(=O)Nc2cc3c(C(C)=O)c(C)oc3c3ccccc23)cc1`, the inhibition is -0.8% (inactive).

`CCOc1ccc(NC(c2ccccn2)c2oc(CO)cc(=O)c2O)cc1` (configuration not stated): the inhibition was 51.1% (active). As to `C=CCn1c(=N)c(C(=O)OCC)cc2c(=O)n3cc(C)ccc3nc21`, the inhibition is -2.4% (inactive). As to `COc1ccc(CN2CCN(Cc3ccc(C)cc3)C(CCO)C2)cc1OC` (configuration not stated), the inhibition is -5.7% (inactive). As for `CCOc1ccc(OCCCCNC(C)(C)C)cc1`, the inhibition was 58.8% (active). Take `C=CCn1c(SCC(N)=O)nnc1-c1cccc(Br)c1`: the inhibition was 1% (inactive). With `CNc1nc(C)c(C(=O)OCC(=O)OC)s1` the figure was -0.1% (inactive); with `O=C(c1cc(C(=O)c2ccco2)cc(C(=O)c2ccco2)c1)c1ccco1`, 6.2% (inactive). Consider `COc1ccc([C@H](C)NC[C@H](O)c2ccc(O)c(NC=O)c2)cc1`, for which the inhibition was 10.4% (inactive).
